GLP1R inv ag = inverse agonists of human GLP-1 receptor; P43220; HEK293 GLP-1R CRE-luciferase, luminescence, 24 h; GLP-1R form is constitutively active; Potency, µM (highest dose often 38.3 µM), hits mostly inhibitors; 410,000 compounds, 1.6% hits; AID 624417; note: nearly all actives have a fitted effect of over 55% in size
Target sequence (P43220 whole entry, looked up): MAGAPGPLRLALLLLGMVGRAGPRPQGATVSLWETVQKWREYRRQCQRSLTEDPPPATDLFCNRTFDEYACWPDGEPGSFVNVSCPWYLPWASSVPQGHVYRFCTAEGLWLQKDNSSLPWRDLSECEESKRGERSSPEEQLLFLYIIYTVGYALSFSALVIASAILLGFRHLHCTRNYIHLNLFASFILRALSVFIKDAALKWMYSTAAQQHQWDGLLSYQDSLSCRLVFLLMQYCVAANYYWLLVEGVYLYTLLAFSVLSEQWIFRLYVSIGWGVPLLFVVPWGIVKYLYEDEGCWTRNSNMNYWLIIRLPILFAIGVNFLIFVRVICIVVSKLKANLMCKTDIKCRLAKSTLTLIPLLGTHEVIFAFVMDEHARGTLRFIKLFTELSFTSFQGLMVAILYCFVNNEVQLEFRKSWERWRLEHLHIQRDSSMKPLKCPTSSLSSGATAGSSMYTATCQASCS
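Luminescence readout: a drop in cAMP-driven luciferase signal flags inverse agonism at a constitutively active GLP-1R stably expressed in HEK293. Compound exposure lasted 24 hr at 37 deg C, 5% CO2.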
PTHR1 ag = agonists of human PTHR1 parathyroid hormone receptor. Q03431. HEK293 GP2 PTHR1 cells, GloSensor cAMP luminescence, 1 h. Potency, µM (doses to about 115 µM), most hits filed as activators. 410,000 compounds, 0.075% hits. AID 743266; note: nearly all actives have a fitted effect of over 55% in size
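HEK-293-derived GP2 cells expressing PTHR1 and a GloSensor cAMP reporter, 3,000/well, plated overnight, given luciferin plus IBMX (each 0.5 mM as added) for 1 h at 37 °C, then compound for 1 h at 37 °C. Luminescence was read after 15 min at room temperature.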
GLP-1R agonist = activates the human GLP-1 receptor | P43220 | HEK293 GLP-1R CRE-luciferase, luminescence, 4-6 h; cells express a hypersensitive GLP-1R form | Potency, µM (titrated, usually from 45.6 µM), most hits filed as activators | 380,000 compounds, 0.007% hits
HEK293 tox = cytotoxic in the GLP-1 receptor inverse agonist counter-screen; HEK293 cAMP-luciferase reporter cells, luminescence, 24 h; Potency, µM (titrated, usually from 38.3 µM), most hits filed as inhibitors; 410,000 compounds, 0.13% hits;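 note: loss of luciferase light is scored as toxicity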
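1536-well qHTS counterscreen of the MLSMR; 200 cells/uL, 12 h pre-incubation, 23 nL cpd, 24 h at 37 deg C 5% CO2, luciferase detection reagent, 12 min RT, luminescence. Inhibition = undesired.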
Of the large screens only hits and unclear results are named; the others gave an inactive call. Compounds with a hit are over-represented: about 1.7% of the library has one in this group of screens. Calls come from the whole dose curve; as a rule, active = well fitted curve in the direction sought with a large enough effect; inconclusive = small, poorly fitted or top-dose-only effect, or another doubt; inactive = no such curve, though single readings can be large; an effect the other way counts as inactive or inconclusive.

C/C(=N\N=C1\NC(=O)C(CC(=O)Nc2ccc(C)c(Cl)c2)S1)C(C)(C)C (configuration not stated)	GLP1R inv ag 11.2µM
Cc1ccc(C(=O)CSc2nnnn2C(C)C)c(C)c1	GLP1R inv ag 4.47µM
O=C(C1CCN(Cc2ccc(Cl)cc2)CC1)N1CCN(C(c2ccccc2)c2ccccc2)CC1	GLP1R inv ag 4µM, HEK293 tox inconclusive
COc1ccc(Br)cc1CNC(=O)Cn1ncn2nc(-c3cccs3)cc2c1=O	none (no result: GLP-1R agonist)
Cc1cccc(C)c1NC(=O)c1ccc2c(c1)nnn2C1CCCC1	GLP1R inv ag inconclusive (no result: GLP-1R agonist)
O=C(CN1c2ccccc2Sc2ccccc21)N/N=C/c1ccc(Cl)cc1	GLP1R inv ag 3.2µM
CCCc1sc(N/N=C/c2ccccn2)nc1-c1ccc(F)cc1	GLP1R inv ag inconclusive, HEK293 tox inconclusive
CCOc1ccccc1N(C)S(=O)(=O)c1ccc2c(c1)CCN2C(=O)CCC(=O)O	none
CCCN(Cc1ccccc1)C(=S)Nc1ccc(F)cc1	GLP1R inv ag inconclusive
CSCCC1NC(=O)N(C(C)C(=O)Nc2cc(Cl)cc(Cl)c2)C1=O (configuration not stated)	GLP1R inv ag 11µM
CCCN(Cc1ccccc1)C(=S)Nc1ccc(SC(F)F)cc1	GLP1R inv ag 10µM, HEK293 tox inconclusive
CCCOC(=O)c1cccc(NC(=O)c2c(-c3ccccc3Cl)noc2C)c1	GLP1R inv ag 8.9µM (no result: GLP-1R agonist)
CC(=NNc1nc2ccccc2s1)c1ccncn1	none
CCc1ccccc1Nc1ncnc2c1cnn2-c1ccc(C)cc1C	GLP1R inv ag 13µM (no result: GLP-1R agonist)
O=C(Nc1ccc(F)cc1)C(c1ccncc1)N1CCN(c2cccc(C(F)(F)F)n2)CC1 (configuration not stated)	GLP1R inv ag inconclusive (no result: GLP-1R agonist)
CC(C)Oc1ccc(Br)cc1/C=N\NC(N)=S	GLP1R inv ag 3.16µM, HEK293 tox 2.51µM
C/C1=C2N=C(/C=C3N=C(/C(C)=C4\[N-][C@@H]([C@H](CC(N)=O)[C@]4(C)CCC(=O)NC[C@@H](C)OP(=O)([O-])O[C@@H]4[C@@H](O)[C@H](n5cnc6cc(C)c(C)cc65)O[C@@H]4CO)[C@@]4(C)N=C1[C@H](CCC(N)=O)[C@@]4(C)CC(N)=O)[C@H](CCC(N)=O)C\3(C)C)[C@@H](CCC(N)=O)[C@@]/2(C)CC(N)=O.[CH3-].[Co+3]	none (no result: GLP1R inv ag, PTHR1 ag, HEK293 tox)
CC/C(O)=N/S(=O)(=O)c1ccc(-c2c(-c3ccccc3)noc2C)cc1	none (no result: GLP1R inv ag, PTHR1 ag, HEK293 tox)
CN(C)c1nc(NCc2ccccc2)nc(N/N=C/c2ccc3c(c2)OCO3)n1	GLP1R inv ag 10µM, HEK293 tox inconclusive
CCOc1ccccc1NC(=O)C(Cc1ccccc1)NS(=O)(=O)c1ccc(Br)s1 (configuration not stated)	GLP1R inv ag 11µM
Cc1ccc(NC(=O)Cc2ccc(Cl)cc2)nc1	none
CO/N=C\CC(=O)Nc1ccc(Oc2ccccc2)cc1	GLP1R inv ag 1.3µM
CC(C)Nc1ccc(Nc2ccnc3cc4ccccc4cc23)cc1	GLP1R inv ag 3.16µM, HEK293 tox 4.47µM
CC(C)C[C@@H]1NC(=O)[C@H](Cc2ccccc2)N(C)C(=O)[C@H](C)NC(=O)c2ccccc2NC(=O)[C@H](Cc2ccc(O)cc2)N(C)C1=O	GLP1R inv ag 10µM, HEK293 tox inconclusive
CC(C)c1nnc(NC(=O)C2CCN(C(=O)Nc3ccc(Cl)cc3)CC2)s1	GLP1R inv ag 3.98µM
COc1cccc(/C=C(/C(=O)OCC(=O)NC2CCCC(C)C2C)c2ccccc2)c1 (configuration not stated)	GLP1R inv ag 10µM
COc1ccc(NC(=O)C(C)n2nc(-c3cc(C)ccc3C)c3c(c2=O)CCCC3)cc1 (configuration not stated)	GLP1R inv ag inconclusive (no result: GLP-1R agonist)
CCN1CCSc2ccc(C(=O)NCc3cccc(Br)c3)cc21	GLP1R inv ag 10µM
C=C1CCN([C@@H](CC(C)C)C(=O)NCc2ccc(Cl)cc2)S(=O)(=O)c2ccccc21	GLP1R inv ag inconclusive
CC1CCCN(C(=O)CN2CCC(c3nc4ccc(Cl)cc4[nH]3)CC2)C1 (configuration not stated)	GLP1R inv ag inconclusive
CCN(Cc1ccccc1)S(=O)(=O)c1ccc(C(=O)N(CCCN(C)C)c2nc3ccc(F)cc3s2)cc1	GLP1R inv ag 5.6µM, HEK293 tox inconclusive
O=C1OCCN1C(=O)[C@H]1[C@H](c2ccc([N+](=O)[O-])cc2)C(c2cccc(Cl)c2)=NN1c1ccc(Br)cc1	GLP1R inv ag inconclusive
CC(C)(C)NC(=O)C(c1ccncc1)N(C(=O)Cn1nnc(-c2ccc(F)cc2)n1)c1ccccc1F (configuration not stated)	none
COc1ccc(Cl)cc1NC(=O)CN(C)CC(=O)Nc1c(C)n(C)n(-c2ccccc2)c1=O	GLP1R inv ag 10µM
COc1cc(C(=O)Nc2ccc3oc(-c4ccc(C)c(Br)c4)nc3c2)cc(OC)c1OC	none (no result: GLP-1R agonist)
COc1ccc(OC)c(NC(=O)Nc2c(C)n(C)n(-c3ccccc3)c2=O)c1	none (no result: GLP-1R agonist)
CSc1ccc(CN(C)C(=O)C(c2ccccc2)c2ccccc2)cc1	GLP1R inv ag 10µM
CCOc1ccccc1NC(=O)CSc1nccn1Cc1ccc(F)cc1	none (no result: GLP-1R agonist)
Cc1ccc(S(=O)(=O)Nc2ccc(-c3ccc(N4CCCCCC4)nn3)cc2)cc1C	none (no result: GLP-1R agonist)
CC(C)(O)C(=O)NN(Cc1ccccc1)c1ccccc1	none
O=C(Nc1nnc(SCc2ccc(F)cc2)s1)c1ccccn1	GLP1R inv ag inconclusive, GLP-1R agonist inconclusive, HEK293 tox 5.62µM
OC(COc1ccc(Cl)c2ccccc12)CN1CCN(c2ccccn2)CC1 (configuration not stated)	GLP1R inv ag 10µM
COc1ccc(S(=O)(=O)N2CCCCCC2)cc1C(=O)N(C)Cc1ccc(C(C)(C)C)cc1	GLP1R inv ag 5.6µM
CCC1CCCCN1CCCNC(=O)c1ccc2c(c1)N(Cc1cccc(C)c1)C(=O)c1ccccc1S2(=O)=O (configuration not stated)	GLP1R inv ag inconclusive
CCC1CCc2sc(C(=O)NC3CCN(Cc4ccccc4)CC3)cc2C1 (configuration not stated)	GLP1R inv ag 5.01µM, HEK293 tox inconclusive
CCC[C@H]1C[C@H](C(=O)NC(C(C)Cl)C2O[C@@H](SC)C(OP(=O)(O)O)[C@@H](O)[C@@H]2O)N(C)C1 (some centres not stated)	none (no result: GLP1R inv ag, PTHR1 ag, HEK293 tox)
CCOC(=O)c1ccc(NC(=S)N(CCN2CCCCCC2)Cc2ccco2)cc1	GLP1R inv ag 6.31µM, HEK293 tox inconclusive
CCOC(=O)N1CCC(N(CCN(C)C)C(=S)Nc2cc(C)ccc2C)CC1	none
N/C(CCS(=O)(=O)c1ccc(Cl)cc1)=N\OC(=O)c1ccc(Cl)cc1	none
C#CC(c1ccccc1)(c1ccccc1)n1ccnc1	GLP1R inv ag inconclusive
Cc1cccc(N2CCN(C(=O)c3ccc(CS(=O)c4cccc(Cl)c4)o3)CC2)c1C (configuration not stated)	GLP1R inv ag 1µM, HEK293 tox inconclusive (no result: GLP-1R agonist)
O=c1c2oc3ccccc3c2n(Cc2ccc(Cl)cc2)c(=O)n1Cc1ccc2c(c1)OCO2	none (no result: GLP-1R agonist)
CN(CC(=O)Nc1ccc(OC(F)(F)F)cc1)C(=O)Cc1ccc2c(c1)CCC2	GLP1R inv ag 5.6µM
O=C(O)CCC(=O)Nc1ccc(-n2ccc(C(F)(F)F)n2)cc1	none
COC(=O)[C@]1(Cc2ccccc2)N[C@H](c2ccc(-c3cccc(Cl)c3)c(OC)c2)[C@@H]2C(=O)N(C)C(=O)[C@@H]21	GLP1R inv ag 3.2µM
Cc1ccc(S(=O)(=O)/N=C2\C=C(Nc3ccc(O)cc3)C(=O)c3ccccc32)cc1	GLP1R inv ag 4.47µM, HEK293 tox 2.82µM
COc1ccc(Nc2ccnc3ccccc23)cc1	GLP1R inv ag inconclusive

High-throughput results from PubChem BioAssay.
